How the values were obtained:
Assay type in all cases: functional
[1] = target: Solute carrier family 2, facilitated glucose transporter member 1 (Homo sapiens) (UniProt P11166); test: ST_JUDE_LEISH: Cytotoxicity at 2uM final concentration against transgenic Leishmania Mexicana promastigotes LmGLUT1 that are glucose transport deficient and complemented with the human glucose transporter GLUT1. Activity is measured by DNA content using SYBR green in vitro
[2] = target: Hexose transporter 1 (Plasmodium falciparum) (UniProt O97467); test: ST_JUDE_LEISH: Cytotoxicity at 2uM final concentration against transgenic Leishmania Mexicana promastigotes LmPfHT that are glucose transport deficient and complemented with the Plasmodium falciparum hexose transporter. Activity is measured by DNA content using SYBR green in vitro
[3] = target: Glucose transporter (Leishmania mexicana) (UniProt O61059); test: ST_JUDE_LEISH: Cytotoxicity at 2uM final concentration against transgenic Leishmania Mexicana promastigotes LmGT2 that are glucose transport deficient and complemented with the L. Mexicana glucose transporter 2. Activity is measured by DNA content using SYBR green in vitro

Chain of Solute carrier family 2, facilitated glucose transporter member 1 (Homo sapiens) (P11166 whole entry): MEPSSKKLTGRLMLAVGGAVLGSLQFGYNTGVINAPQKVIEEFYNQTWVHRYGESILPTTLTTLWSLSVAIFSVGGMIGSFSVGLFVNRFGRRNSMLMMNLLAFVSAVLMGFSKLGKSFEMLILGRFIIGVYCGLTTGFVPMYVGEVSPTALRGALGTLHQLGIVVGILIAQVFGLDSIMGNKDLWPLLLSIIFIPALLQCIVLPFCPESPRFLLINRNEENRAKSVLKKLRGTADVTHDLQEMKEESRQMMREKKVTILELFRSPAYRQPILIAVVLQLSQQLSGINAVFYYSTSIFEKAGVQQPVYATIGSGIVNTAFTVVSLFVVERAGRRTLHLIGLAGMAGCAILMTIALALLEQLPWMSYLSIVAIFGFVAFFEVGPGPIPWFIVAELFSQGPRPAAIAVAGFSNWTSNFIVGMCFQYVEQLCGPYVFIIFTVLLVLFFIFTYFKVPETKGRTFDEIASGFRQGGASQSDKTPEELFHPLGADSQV

SMILES	inhibition [1]	inhibition [2]	inhibition [3]
O=C(NCCCCN1CC=C(c2ccc3c(c2OCC2CC2)CCCC3)CC1)c1ccc(-c2ccc(C(F)(F)F)cc2)cc1	5.41%	5.39%	5.23%
N#Cc1ccc(N(CCOC(=O)c2ccc(Br)s2)Cc2ccccc2C(F)(F)F)cc1C(F)(F)F	1.7%	4.9%	3.28%
COc1ccc(CNCc2ccc(-c3cccc(-c4nc5cc(C(F)(F)F)ccc5[nH]4)c3)cc2)cc1	-1.07%	-0.35%	-2.33%
CC(C)(C)[C@@H](Nc1ccc(C#N)c2ccccc12)C(=O)NC1(Cc2ccc(O)cc2)CCCC1	0.1%	-0.5%	0.41%
O=S(=O)(NC1=NCCC1)c1cccc(Nc2nc(C(F)(F)F)nc3ccccc23)c1	-1.06%	-1.27%	-3.08%
CN(CCN1CCC(c2c[nH]c3ccccc23)CC1)C(=O)OCCCCCNC(=O)/C=C/c1ccc(Cl)c(Cl)c1	9.15%	10.3%	8.82%
CS(=O)(=O)Nc1cccc(-c2cnc3[nH]cc(-c4ccc(CCC(=O)O)cc4)c3c2)c1	2.69%	1.66%	4.76%
CCC1CCCCN1S(=O)(=O)c1ccc(OC)c(N2CCN(C(=O)C(Cl)(Cl)Cl)CC2)c1 (stereo not drawn)	4.89%	6.41%	6.44%
CCCN(CCC)C(=O)c1cc(C(=O)N[C@@H](Cc2ccccc2)[C@H](O)CNCc2cccc(OC)c2)cc(N2CCCCS2(=O)=O)c1	4.58%	5.76%	5.14%
O=C(Nc1ccc(C(F)(F)F)cc1)Nc1cccc([N+](=O)[O-])c1	2.81%	2.48%	3.51%
CCOC(=O)c1cccc(NC(=O)Nc2cc(C)nc3ccccc23)c1	9.1%	6.21%	5.11%
CN(C)CCCc1cc2c(cc1Cl)CCN2C(=O)Nc1ccc(-c2ccncc2)c2ccccc12	-2.58%	-1.62%	-3.5%
O=C(c1ccc(-c2cccc(-c3nc4cc(C(F)(F)F)ccc4[nH]3)c2)cc1)N1CCCCC1CN1CCC(O)C1 (stereo not drawn)	-0.47%	0.38%	0.17%
COc1ccc2nccc(CCN3CC(O)C(CNCc4ccc5c(n4)NC(=O)CS5)C3)c2n1 (stereo not drawn)	3.43%	3.49%	4.07%
O=C(N[C@H]1CCN(Cc2ccc(OCCN3CCNCC3)c3ccccc23)C1)c1ccc(Cl)c(Cl)c1	1.1%	4.37%	2.91%
Cc1cc(C2CCN(CCCCNC(=O)c3ccc(NC(=O)c4ccc(Cl)cc4)cc3)CC2)c(C)cc1OCc1ccncc1	8.72%	7.09%	7.42%
CN(CCN)Cc1cccc(-c2ccc(-c3nc4cc(C(F)(F)F)ccc4[nH]3)s2)c1	10.8%	11.3%	8.17%
CN1CCN(c2ccc(Nc3c4ccccc4nc4ccccc34)cc2)CC1	7.02%	6.39%	5.74%
Cc1cccc(CNc2nc(C)cc(N[C@@H](Cc3ccccc3)C(=O)NC3CCCC3)n2)c1	16.1%	12.4%	7.72%
O=C(Nc1cccc(-c2cccc(-c3ccc(F)cc3)n2)c1)c1ccc([N+](=O)[O-])o1	9.83%	11.4%	1.35%
COc1ccc2ccc(F)c(CCN3CCC(NCc4cc5c(cn4)OCCO5)CC3)c2n1	8.37%	14%	22.4%
Cc1ccc(CN(Cc2ccc(C(=O)N(C)C)cc2)Cc2ccc3c(c2)OCCO3)cc1C	0.09%	0.35%	0.35%
Cc1cccc2nc(-c3ccc(-c4cccc(CN5CCN(c6ccc(C#N)cn6)CC5)c4)s3)[nH]c12	0.91%	-1.69%	1.21%
N#Cc1ccc(N/C(=N\c2ccc(-c3ccccc3)cc2)NCc2cccnc2)c(O)c1	6.14%	1.66%	5.44%

SMILES	inhibition [1]	inhibition [2]	inhibition [3]
Cc1cc(Nc2ccncc2)n2nc(C)c(-c3ccc(Cl)cc3)c2n1	11.6%	9.35%	8.71%
COc1ccccc1C1CN(CCNC(=O)c2nc(C)c[nH]2)Cc2ccccc2O1 (stereo not drawn)	0.43%	2.02%	5.66%
c1ccc2[nH]c(-c3ccc(-c4ccc(CNCCc5ccncc5)cc4)s3)nc2c1	8.39%	5.02%	2.3%
Clc1cc(Cl)cc(Nc2ccnc(Nc3cc(Cl)cc(Cl)c3)n2)c1	4.6%	2.75%	2.57%
O=S(=O)(NCCN1CCCC1)c1ccc(-c2ccc(CNC3Cc4ccccc4C3)cc2)cc1F	6.55%	13.9%	5.36%
CCOC(=O)c1ccc(NC(=O)N[C@@H](Cc2ccccc2)C(=O)NC2CCN(Cc3ccc(OCCCN(C)C)cc3)C2)cc1 (stereo partly drawn)	-0.91%	0.74%	0.98%
Cc1nc(Nc2cc(Cl)ccc2O)nc(Nc2cc(Cl)ccc2O)c1[N+](=O)[O-]	4.36%	3.14%	1.45%
CCCCN(CCCC)CCCCCCNc1c2ccccc2nc2ccccc12	28%	22.7%	18.2%
COc1cc(CCN(C)Cc2ccc(OC)c(OC)c2)ccc1NC(=O)c1cccc2c(O)c3cccc(F)c3nc12	3.49%	1.84%	3.27%
O=C(NCCCN1CCCC1=O)c1cnc(N2CCC(Oc3ccccc3)CC2)c(Cl)c1	0.56%	3.58%	0.19%
O=C(/C=C/c1ccc(Cl)c(Cl)c1)NC1CCC(CN2CCC(Cc3cc4ccccc4[nH]3)CC2)CC1 (stereo not drawn)	4.78%	1.97%	3.2%
O=C(Nc1ccc(CCNCCCc2ccccc2)cc1)Nc1ccc(Cl)c(Cl)c1	-0.55%	-0.63%	-1.86%
CCCCCCCn1c(=N)n(CC(O)c2ccc(Cl)c(Cl)c2)c2ccccc21 (stereo not drawn)	8.14%	7.92%	13.2%
CN1CCC(Oc2ccc(NC(=O)c3ccc4c(=O)n(Cc5ccccc5)cnc4c3)cc2Cl)CC1	32.8%	57.4%	8.76%
COc1ccccc1CCCN1C(=O)C(c2ccccc2)(c2ccccc2)N=C1N	4.43%	0.97%	1.36%
COc1ccc(CCNc2nc(SCc3ccccc3Cl)nc3ccccc23)cc1OC	1.6%	3.03%	1.42%
Cc1c(-c2cccc(CNCCc3ccc(Cl)cc3)c2)cnc(N)c1C	-3.87%	-2.81%	-1.41%
COc1ccc(NC(=O)c2ccc(Br)c(C)c2)cc1N1CCN(CCCCc2ccccc2)CC1	1.19%	0.21%	0.85%
COc1ccc(CN(C)CCCc2ccc(NC(=O)c3cccc4c(=O)c5cccc(F)c5[nH]c34)cc2)cc1OC	14.2%	9.74%	10.1%
Cc1cccc2nc(-c3ccc(-c4cccc(CN5CCN(CCN6CCOCC6)CC5)c4)s3)[nH]c12	0.45%	-1.04%	0.64%
CCOc1cc(NCCCNc2ncc([N+](=O)[O-])cc2C)nc2ccccc12	1.72%	-1.69%	0.83%
COc1ccccc1C(C)NCC(=O)Nc1cc(C(F)(F)F)ccc1Cl (stereo not drawn)	1.79%	3.31%	0.58%
COc1ccc(-n2ccnc2SCC(=O)Nc2cccc(C(F)(F)F)c2)c(OC)c1	0.63%	0.74%	-0.9%
Cc1ccccc1C1CCN(C2CCC(NC(=O)/C=C/c3cccc(Cl)c3)CC2)CC1 (stereo not drawn)	-2.09%	-2.1%	-3.2%

SMILES	inhibition [1]	inhibition [2]	inhibition [3]
O=C(CSc1ccccn1)Nc1c(F)cccc1F	3.81%	3.5%	2.68%
Cn1c2ccccc2c2c3ccccc3c(CNC(CO)(CO)CO)cc21	13.8%	12.7%	6.67%
CC(Nc1nc(Nc2ccc(F)cc2)nc(SCC(N)=O)n1)c1ccccc1 (stereo not drawn)	0.82%	1.3%	0.81%
COc1c(C2CCN(CCCCNC(=O)c3ccc(-c4ccc(C#N)cc4)c(O)c3)CC2)ccc2c1CCCC2	-0.29%	-0.43%	0.55%
CSc1cccc(NC(=O)c2cc3ccccc3oc2=O)c1	0.58%	0.06%	-3.2%
c1cncc(Oc2ccc(Nc3ccnc4cc(-c5cccc(CN6CCOCC6)c5)ccc34)cc2)c1	-1.93%	-1.33%	-1.76%
Cc1cc(C)c(NC(=O)N[C@H]2CCN(CCCCCNC(=O)/C=C/c3ccc(Cl)c(Cl)c3)C2)c(C)c1	-0.8%	-0.95%	1.3%
CN(C)c1ccc(CN2CCCCC(NC(=O)c3cc(-c4ccccc4Cl)cs3)C2)cc1 (stereo not drawn)	2.84%	2.86%	4.6%
Cc1cc(NC(=O)c2ccc(S(=O)(=O)N(Cc3ccccc3)C(C)C)cc2)no1	3.7%	3.18%	3.77%
COc1ccc(-c2nc(NCc3ccccc3)c3cc(OC)c(OC)cc3n2)cc1	10.8%	12.1%	4.38%
Cc1cccc(S(=O)(=O)Nc2cccc(CCN3CCC(N4CCCCC4)CC3)c2)c1	3.99%	-1.11%	0.97%
CCOc1ccc2[nH]c(C)cc(=NN=Cc3ccccc3F)c2c1	4%	4.47%	3.86%
CN1CCCC(CN2CCN(Cc3cccc(-c4csc(-c5nc6ccccc6[nH]5)c4)c3)CC2)C1 (stereo not drawn)	3.41%	1.68%	1.91%
Cc1ccc(C)c(NC(=O)NC2CCN(c3ccnc(Nc4ccc(F)cc4)n3)C2)c1 (stereo not drawn)	-2.45%	-0.78%	-1.79%
COc1ccc(S(=O)(=O)N2CCC(NS(=O)(=O)c3ccc(F)cc3)CC2)cc1	3.51%	2.07%	3.69%
COc1ccc2nccc([C@@H](O)CN3CCC(NS(=O)(=O)c4cc(Br)c(Br)s4)CC3)c2c1	3.72%	2.36%	1.8%
CN1CCC(NCc2cccc(-c3ccc(S(=O)(=O)NCCN4CCCC4)s3)c2)CC1	4.8%	5.43%	0.76%
Clc1ccc(-c2[nH]c3ccccc3c2CN2CCC(N3CCCCC3)CC2)cc1	15.2%	14.7%	15.2%
COc1ccc(COc2cc(NCCCN)nc3ccccc23)cc1	4.66%	6.16%	4.46%
CC(C)CN(c1nc(C(=O)NNC(=O)[C@H](CC2CC2)NC(=O)c2cc3cc(OCCN(C)C)ccc3o2)cs1)C1CC1	6.19%	6.53%	7.9%
CCOc1cc(C=Cc2nc(O)c3ccccc3n2)cc(Cl)c1O	5.1%	4.12%	2.7%
N=C(N)NN=CC(=O)Nc1ccc(Cl)c(Cl)c1	0.13%	-1.4%	-1.96%
Nc1ccc2[nH]cc(C3CCN(CCC4CCN(C(=O)/C=C/c5ccc(Cl)c(Cl)c5)CC4)CC3)c2n1	1.27%	-0.31%	-0.02%

— ChEMBL document CHEMBL3433997, “St. Jude Leishmania screening dataset” (2016)
